Experiments:
Conditions in all cases: concentration: 1 μM, replicates: in singlicate; n = 1
[1] = tested on: MAPKAPK5
[2] = tested on: MARK1
[3] = tested on: MARK2
[4] = tested on: MARK3
[5] = tested on: MARK4
[6] = tested on: MAST1
[7] = tested on: T1, MEK1
T1 construct: gene MAP2K1

[8] = tested on: T2, MEK2
T2 construct: gene MAP2K2

[9] = tested on: T3, MEK3
T3 construct: gene MAP2K3

[10] = tested on: T4, MEK4
T4 construct: gene MAP2K4
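Further: KINOMEscan kinase panel screen.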

SMILES | %Inh [1] [%] | %Inh [2] [%] | %Inh [3] [%] | %Inh [4] [%] | %Inh [5] [%] | %Inh [6] [%] | %Inh [7] [%] | %Inh [8] [%] | %Inh [9] [%] | %Inh [10] [%]
Nc1ncc(-c2cn[nH]c2)c2scc(-c3ccc4c(c3)CCN4C(=O)Cc3ccccc3)c12 [GSK2593067] | 0 | 0 | 7 | 0 | 7 | 0 | 0 | 0 | 0 | 60
Fc1cc(Cl)ccc1Nc1ccnc2cc(-c3ccc(CN4CCOCC4)o3)ccc12 [GW560109] | 0 | 0 | 0 | 2 | 0 | 3 | 0 | 38 | 0 | 31
N#CC1(c2cccc(C(=O)Nc3cccc(Oc4ccc5nc(NC(=O)C6CC6)sc5n4)c3)c2)CC1 | 0 | 0 | 0 | 0 | 0 | 0 | 18 | 19 | 11 | 0
Cc1ccc(NC(=O)c2cccc(N3CCCCC3)c2)cc1-c1ccc(C(=O)NCC2CC2)cc1 [GSK1917008] | 0 | 0 | 0 | 20 | 10 | 0 | 0 | 0 | 0 | 8
COc1ccc(C)c(Nc2ccnc(Nc3ccc(-c4cnc[nH]4)cc3)n2)c1.Cl [GW784041] | 0 | 9 | 0 | 14 | 24 | 0 | 31 | 55 | 0 | 0
O=C1NC(=O)C(c2ccccc2Cl)=C1Nc1cccc(Cl)c1 [SB-342409] | 0 | 0 | 0 | 2 | 0 | 0 | 2 | 5 | 0 | 0
Cc1nn2c(=O)cc(N3CCO[C@H](C)C3)nc2n1Cc1cccc(Cl)c1Cl [GSK2373693] | 0 | 0 | 0 | 0 | 0 | 0 | 0 | 0 | 10 | 27
O=C(Nc1n[nH]c2cc(-c3cccs3)ccc12)C1CC1 [SB-731284] | 4 | 47 | 21 | 0 | 35 | 6 | 47 | 24 | 51 | 46

Reference: PMC5540273 (PLoS ONE, 2017)
